NTR1 ag: agonists of human NTR1, primary screen, imaging, U2OS cells, beta-arrestin-GFP, high content. Neurotensin receptor type 1 (Homo sapiens), P30989. NTR1-U2OS beta-arrestin-GFP spot imaging, agonist mode. activation, % at 20 µM. actives 0.17% (n = 330,000). AID 493036, 2011;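 active = activation at or above 40% of the spot to cytoplasm intensity ratio, with at least 20 cells analyzed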;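 note: 0% = DMSO without peptide and 100% = 100 nM NTR1 peptide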
SUMO Mot1 rescue: yeast Mot1-301 growth rescue at high temperature, primary screen, SUMOylation pathway inhibitor project, S. cerevisiae, ATP luminescence, 38.5C | S. cerevisiae Mot1-301 growth rescue; percent above DMSO median, 100 means doubled | growth rescue, % at 18.8 µM | actives 1% (n = 320,000) | AID 2716, 2010;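 active = every valid replicate shows activation above 250% relative to neutral control wells; inactive = the rest, any valid replicate at or below 250%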;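 note: OY570 slx delta 5 strain wells were the positive control but not used for scaling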
GRIN3A LBD mod: binders of NR3A ligand-binding domain, primary screen, biophysical, differential scanning fluorimetry, uHTS. NR3A LBD differential scanning fluorimetry, Tm shift; 0% = protein alone, 100% = glycine-bound protein. Tm shift relative to glycine control, % at 25 µM. actives 2.5% (n = 340,000);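 active = melting temperature shift of at least 10% of the positive control shift, at one fixed dose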
H9c2 protect: cardioprotection against H2O2-induced cell death, primary screen, uHTS, H9c2 cells, ATPLite luminescence; H9c2 cardiomyocytes, H2O2 injury protection, 2 h; protection from H2O2 cell death, % at 20 µM; actives 0.63% (n = 360,000);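 active = compounds giving at least 50% protection of heart cells from peroxide-induced death in the single-dose screen, raw or plate-pattern-corrected value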;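 note: 0% = DMSO wells with peroxide and 100% = DMSO wells without peroxide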
AI-2 QS modul: Vibrio harveyi AI-2 quorum sensing modulators, primary screen, JMH597 strain, luminescence/OD600 ratio | Vibrio harveyi JMH597 AI-2 luminescence/OD600 ratio, 9 h; hits give low values; strain lacks LuxN and CqsS sensors; 0 = neutral-control median | activity change, % at 7.5 µM | actives 0.4% (n = 300,000); in the data active = activity change below about -75%, passing the limit was not always enough;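 note: luminescence divided by OD600 gain over 9 h not by final OD600 alone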
AHR act: AHR activators, primary screen, cell-based, luminescence, luciferase reporter, human; AHR-responsive luciferase reporter cells; activation, % at 5 µM; actives 2.5% (n = 320,000); AID 2796, 2010; in the data active = activation above about 47%;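 note: 0% = vehicle wells and 100% = reference agonist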
Target sequence (P35869 whole entry, looked up): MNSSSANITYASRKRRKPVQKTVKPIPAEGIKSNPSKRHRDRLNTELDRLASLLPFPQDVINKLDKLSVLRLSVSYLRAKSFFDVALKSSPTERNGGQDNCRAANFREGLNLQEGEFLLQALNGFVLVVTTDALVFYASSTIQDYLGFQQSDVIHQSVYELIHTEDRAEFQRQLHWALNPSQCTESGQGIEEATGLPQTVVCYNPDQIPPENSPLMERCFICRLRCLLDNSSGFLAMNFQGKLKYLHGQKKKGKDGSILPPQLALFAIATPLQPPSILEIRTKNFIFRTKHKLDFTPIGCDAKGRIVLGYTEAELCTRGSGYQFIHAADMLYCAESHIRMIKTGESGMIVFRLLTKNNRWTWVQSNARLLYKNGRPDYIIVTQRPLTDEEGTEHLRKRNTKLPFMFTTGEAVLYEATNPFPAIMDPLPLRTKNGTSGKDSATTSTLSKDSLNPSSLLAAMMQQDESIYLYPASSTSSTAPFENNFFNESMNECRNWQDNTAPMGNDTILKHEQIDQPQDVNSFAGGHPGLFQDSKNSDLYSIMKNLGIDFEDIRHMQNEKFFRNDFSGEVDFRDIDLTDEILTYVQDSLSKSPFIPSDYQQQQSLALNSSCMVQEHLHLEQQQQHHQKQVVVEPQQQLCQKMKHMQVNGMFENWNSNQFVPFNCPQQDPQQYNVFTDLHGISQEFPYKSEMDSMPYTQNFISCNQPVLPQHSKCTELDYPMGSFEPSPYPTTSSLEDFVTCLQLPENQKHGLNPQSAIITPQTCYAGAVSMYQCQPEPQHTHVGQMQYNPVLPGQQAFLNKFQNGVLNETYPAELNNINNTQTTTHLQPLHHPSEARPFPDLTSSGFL
* marks the source's active call; other numbers are inactive results; / = no result shown. Sampled rows, rich in hits. Any-hit rate of the full collection: about 6.2%.

SMILES	NTR1 ag	SUMO Mot1 rescue	GRIN3A LBD mod	H9c2 protect	AI-2 QS modul	AHR act
Nc1nonc1-n1nnc(C(=O)N/N=C/C=C/c2ccccc2)c1CSC1=NCCS1	6	1	16*	2	-2	-2
O=c1[nH]c(O)c(/C=C2\C=Nc3ccccc32)[nH]1	/	-8	31*	2	24	/
CCCCN(CC)CCNC(=O)c1cc2c(-c3ccccc3F)nn(C)c2s1	1	27	-3	0	12	9
CCN(Cc1ccccc1)c1ccc(/C=N/NS(=O)(=O)c2ccc(C)c([N+](=O)[O-])c2)cc1	2	1	18*	-1	11	0
CCN(CC)c1ccc(/C=N/NS(=O)(=O)c2cccc([N+](=O)[O-])c2)cc1	4	1	-1	-6	42	1
COCCn1nnnc1CN(CCc1ccccc1)Cc1cc2cc(OC)ccc2[nH]c1=O	1	-1	0	64*	6	9
COc1ccccc1/C=C/C(=O)NC(=S)NCC1CCCO1 (stereo not given)	3	-13	-1	7	-52	69*
Cc1nc(N)sc1C(=O)N/N=C/c1cccnc1	-2	202	0	6	-1	14
COc1cc(/C=N/NC(=O)CCn2c3ccccc3c3ccccc32)ccc1O	14	103	5	-11	32	7
O=C(N/N=C/c1sc(N2CCOCC2)nc1-c1ccccc1)c1cccc(S(=O)(=O)N2CCOCC2)c1	0	5	1	54*	4	-2
COc1cc2c(c(OC)c1OC)-c1ccc(SC)c(=O)cc1C(NC=O)CC2 (stereo not given)	/	/	-1	1	/	/
Cc1ccc(-n2[nH]c(C)c(/C=N/NC(=O)c3ccc(O)cc3O)c2=O)cc1	0	-8	13*	-6	11	18
Cc1cc(=O)[nH]c2ccc(S(=O)(=O)NCc3ccccc3)cc12	0	15	2	3	-2	-2
Cc1cccn2c(=O)c3cc(C#N)c(=N)n(Cc4cccnc4)c3nc12	/	/	-1	1	/	/
CSc1cccc(NC(=O)/C=C/c2ccco2)c1	2	-2	-6	8	11	20
COc1ccc(-c2csc(NC(=S)NC(=O)c3cc4ccccc4o3)n2)cc1Br	1	-15	3	-3	0	-1
COc1ccccc1/C=N/Nc1cc(N(C)C)nc(N(C)C)n1	4	5	-2	-9	7	43
NC(=O)c1ccc(NC(=O)COC(=O)CCCc2c[nH]c3ccccc23)cc1	1	-21	10*	-4	7	7
CCCN1C(=O)c2cc(C(=O)O)ccc2C1O (stereo not given)	1	-17	4	12	15	2
CCCCOc1ccc(C(=O)NNC(=O)c2cnccn2)cc1OC	-2	47	-2	23	/	1
C/C(=N\NC(=O)CNc1cccc(C(F)(F)F)c1)c1ccc(Br)cc1	1	2	18*	-4	7	46
O=C(Nc1ccc(Cl)cc1)Nc1ccc(-c2cnco2)cc1	3	8	37*	-9	15	1
COc1ccc(OCC(O)CNC(=O)c2ccc(OC)cc2)cc1 (stereo not given)	2	-9	31*	5	6	2
O=C(Nc1ccc(O)c(-c2nc3ccccc3s2)c1)C1=COCCO1	11	1	8	-8	8	50*
CC(C)c1ccc(O)c(N)c1	-2	-15	1	19	26	7
SMILES	NTR1 ag	SUMO Mot1 rescue	GRIN3A LBD mod	H9c2 protect	AI-2 QS modul	AHR act
O=C(c1ccc(Cl)c(S(=O)(=O)NCc2cccnc2)c1)N1CCCC1	-3	/	-3	-1	/	0
O=C1NN(c2cccc(Br)c2)C(=O)/C1=C\c1ccc(O)cc1	-1	-6	15*	1	21	0
COC(=O)c1cc(S(=O)(=O)N(C)C2CCCCC2)c[nH]1	3	6	3	1	/	0
CCC(=O)c1ccc(OC)c(OC)c1OCc1ccccc1	/	/	1	-1	/	/
Cc1ccc(C(=O)NC(=S)NCc2cccnc2)cc1C	1	439	2	-9	8	32
CCc1nc2ccc(C(=O)Nc3cccc(OCC(=O)N(C)C)c3)cn2c1N(C)C(=O)c1ccncc1	/	/	/	2	/	/
NS(=O)(=O)c1ccc(NN=C2CCCCC2)c([N+](=O)[O-])c1	3	11	11*	-8	28	9
N#CC1=C(SCC(N)=O)NC2=C(C(=O)c3ccccc32)C1c1ccc(Cl)cc1 (stereo not given)	19	12	18*	22	27	1
C(=NN=Cc1c[nH]c2ccccc12)c1c[nH]c2ccccc12	/	/	/	3	/	/
Cc1ccc2nc(-c3ccccc3)nn2c1	/	/	1	-19	/	/
CC(=O)Nc1cccc(/C(C)=N/Nc2ccc(S(=O)(=O)Nc3ccccc3C(=O)O)cc2[N+](=O)[O-])c1	/	/	14*	0	/	/
O=C(c1ccc(CS(=O)Cc2ccccc2Cl)o1)N1CCN(c2ccccn2)CC1 (stereo not given)	0	13	-2	20	26	31
CCOC(=O)c1ccc(NC(=O)c2nc[nH]c2C(=O)NCCCCNC(=O)c2[nH]cnc2C(=O)Nc2ccc(C(=O)OCC)cc2)cc1	2	12	0	58*	/	0
CC(=O)Oc1c(I)cc(I)cc1C(=O)Nc1ccc(Cl)cc1	5	0	16*	-20	-4	6
CC1CN(S(=O)(=O)c2ccc(C(=O)Nc3nnc(-c4ccc5c(c4)CCCC5)o3)cc2)CC(C)O1 (stereo not given)	6	10	2	62*	6	3
CCNC(=O)C1CCCN(C(=O)c2cccc(Cl)c2)CC1 (stereo not given)	/	/	/	-9	/	/
COc1ccc(COc2cc(-c3cccc(OC)c3)nc3ccc(NC(=O)c4ccc(OC)cc4)cc23)cc1	1	2	0	58*	10	13
CC(C)(C)NC(=O)CC1C[C@H](C(=O)N2CCCCC2)[C@@]2(C)c3[nH]c4ccccc4c3CCN2C1=O (stereo not given in full)	4	3	-2	4	/	1

Screens as filed in PubChem.
